The source of these data is PubChem BioAssay (NCATS).

A short description of test [1]: P-glycoprotein substrates identified in KB-3-1 adenocarcinoma cell line, qHTS therapeutic library screen (AID 1346986). Note: nearly all actives have a fitted effect of over 60% in size. In a few lines:
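Viability read by CellTiter-Glo after 72 h compound exposure in dose-response of KB-3-1 and KB-8-5-11 (P-gp-high) cells. Hits needed AC50 < 10 uM, >50% maximum response and curve class -1.1 to -2.4. Cherry-picks retested ± tariquidar, including pcDNA/MDR-19 HEK-293 pair.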

Test [2] in a line: P-glycoprotein substrates identified in KB-8-5-11 adenocarcinoma cell line, qHTS therapeutic library screen (AID 1346987). Note: nearly all actives have a fitted effect of over 65% in size. In a few lines:
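Luminescence from CellTiter-Glo, read 5 min after addition, quantified survival of KB-8-5-11 (P-gp-overexpressing) cells exposed to compounds for 72 h. AC50 was derived from concentration-response curves.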

Test [3] in a line: Confirmatory screen GU Rhodamine qHTS for Zika virus inhibitors qHTS (AID 1347157). Note: potency is the fitted concentration of half-maximal effect; nearly all actives have a fitted effect of over 70% in size. The method in brief: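 In dose–response format, inhibition of unlinked protease (25 nM) was measured with 1.5 microM bis-peptide Rhodamine110 substrate. Aprotinin served as the intraplate control.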
The test system of test [4] is Zika virus NS2B-NS3 protease (unlinked complex). The test is described as follows: Primary screen GU Rhodamine qHTS for Zika virus inhibitors: Unlinked NS2B-NS3 protease assay (AID 1347159). Note: nearly all actives have a fitted effect of over 60% in size. Note: potency is the fitted concentration of half-maximal effect. In a few lines: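 Percent inhibition came from the 15-min rise in Rhodamine110 fluorescence (1.5 microM substrate, ~15% conversion), normalized to no-inhibitor and no-enzyme wells and Hill-fitted. Unlinked protease, 25 nM, pH 8.0 Tris buffer; compounds up to 114 microM, 15-min preincubation.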

A short description of test [5]: Confirmatory screen NINDS Rhodamine qHTS for Zika virus inhibitors (AID 1347161). Note: potency is the fitted concentration of half-maximal effect; nearly all actives have a fitted effect of over 60% in size. In a few lines:
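Each compound, titrated, sat 15 min with 25 nM linked protease before 1.5 microM Rhodamine110 substrate went in. Fluorescence gain over the next 15 min, in pH 8.0 Tris with Tween 20, gave Hill-fitted curves.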

Test [6] deals with Zika virus NS2B-NS3 protease (linked construct). The test is described as follows: Confirmatory screen NINDS AMC qHTS for Zika virus inhibitors (AID 1347152). Note: potency is the fitted concentration of half-maximal effect; nearly all actives have a fitted effect of over 70% in size. The method in brief: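 Linked NS2B-NS3 protease, 1 nM, in 10 mM Tris-HCl pH 8.0, 0.01% Tween 20; compounds preincubated 15 min at room temperature. Nle-KRR-AMC 10 microM (Km 18.3 µM); 15-min fluorescence change (340/450 nm) fitted to 4-parameter Hill.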

Test [7] has the same test system. The test is described as follows: Primary screen NINDS Rhodamine qHTS for Zika virus inhibitors (AID 1347160). Note: nearly all actives have a fitted effect of over 55% in size. Note: potency is the fitted concentration of half-maximal effect. In a few lines: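 Rhodamine110-peptide cleavage (1.5 µM substrate) by 25 nM linked NS2B-NS3 enzyme at pH 8.0 (Tris, Tween 20), after 15 min RT preincubation with compounds; 15-min fluorescence change normalized to controls and Hill-fitted.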
A short description of test [8]: Vero cells viability qHTS for Zika virus inhibitors (AID 1347167). In a few lines: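 Luminescent ATP readout (CellTiter Glo) after 30 min at 37 degrees C gives viability; cells in DMEM + 4% FBS were treated 24 to 48 hours with compound, following overnight attachment.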
Test [9] concerns Zika virus NS2B-NS3 protease (unlinked complex). As to the kind of experiment: Confirmatory screen GU AMC qHTS for Zika virus inhibitors (AID 1347153).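 For Potency: enzyme at 25 nM with substrate at 10 µM below its Km of 18.3 µM; potency is the fitted concentration of half-maximal effect.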 Note: nearly all actives have a fitted effect of over 70% in size. The method in brief: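 Compounds were preincubated 15 min at room temperature with 25 nM noncovalent NS2B-NS3 protease at pH 8.0; AMC substrate added at 10 microM and 15-min fluorescence gain (340/450 nm) converted to percent inhibition, fitted 4-parameter.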

Test [10] concerns Zika virus NS2B-NS3 protease (linked construct). As to the kind of experiment: 384 well plate NINDS Rhodamine confirmatory qHTS for Zika virus inhibitors (AID 1347164).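 Note: fluorescence from protease cleavage of Ac-LKRR-rhodamine 110 substrate; nearly all actives have a fitted effect of over 65% in size.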 Note: potency is the fitted concentration of half-maximal effect. The method in brief: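 Linked NS2B-NS3 protease (final 5, 30 or 60 nM) preincubated ~15 minutes with compounds, then 10 microM Ac-LKRR-Rhodamine 110 added. Fluorescence (485/538 nm) read after 25 minutes at room temperature, normalized to no-enzyme and no-inhibitor controls.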

The nature of test [11]: ZIKV-mCherry secondary qHTS for Zika virus inhibitors (AID 1347158). Note: top concentration of the series differs between compounds. In a few lines:
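Compounds were tested in Vero monkey kidney cells infected with recombinant mCherry-expressing Zika virus at MOI 1 for 48-72 h at 37 °C. Fixed cells were nuclear-stained and imaged, and infection rate was taken as the fraction of mCherry-positive cells.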

The test system of test [12] is Zika virus NS2B-NS3 protease (linked). The test is described as follows: 384 well plate NINDS AMC confirmatory qHTS for Zika virus inhibitors (AID 1347163). Note: potency is the fitted concentration of half-maximal effect; nearly all actives have a fitted effect of over 50% in size. The method in brief: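 Fluorescence at 355/460 nm was read after 25 minutes of cleavage of 30 microM Ac-VKTGKR-AMC at room temperature, in the dark. Before substrate addition, compounds (up to 1 mM final) sat ~15 minutes with 5, 30 or 60 nM linked protease. Signals were normalized to no-enzyme and no-inhibitor wells.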

Results filed as inconclusive are left out. Active and inactive are the calls of the source. Calls come from the whole dose curve; as a rule, active = well fitted curve in the direction sought with a large enough effect; inconclusive = small, poorly fitted or top-dose-only effect, or another doubt; inactive = no such curve, though single readings can be large; an effect the other way counts as inactive or inconclusive.

Take `COc1cc(CCCO)ccc1O[C@@H]1O[C@H](CO)[C@@H](O)[C@H](O)[C@H]1O`: the Potency result in test [1], in [2] and in test [4] was “inactive” in each case. Also, the Potency in [3] and in test [5] was 34.3 µM (active) each time.
For the compound `O=C1OC(c2ccc(O)cc2)C(O)=C1Cc1ccccc1` (centres undefined), the Potency result in [1] and in test [2] was “inactive” in each case.
Consider `C/C(=C\CCC(C)CCO)C(=O)OC[C@H]1O[C@@H](O[C@@H]2OC=C(C(=O)O)[C@H]3CC[C@](C)(O)[C@@H]23)C(O)[C@@H](O)C1O` (some centres undefined), for which the Potency entry in [1] and in test [2] was “inactive” in each case. Moreover, the Potency in test [6] was 13.6 µM (active); in [3], 4.29 µM (active); in test [4] it was 7.94 µM (active); in [7], 5.62 µM (active); in test [5], 2.15 µM (active). In addition, in [8], the compound was classed as inactive.
As for `C[C@]1(C2CCCC2)Cc2cc(OCC(=O)O)c(Cl)c(Cl)c2C1=O`, the Potency entry in test [1] and in [2] was “inactive” each time.
Consider `CCc1nnc(NS(=O)(=O)c2ccc(NC(=S)NC(=O)/C=C/c3ccc(F)cc3)cc2)s1`, for which the Potency entry in test [1] and in test [2] was “inactive” in each case. The Potency in test [6] was 19.7 µM (active); in [3], 2.78 µM (active); in [4] it was 3.16 µM (active); in [7], 3.16 µM (active); in test [5] it was 2.78 µM (active). Further, in test [8], the result was inactive.
`COC(=O)c1[nH]c(=O)c2ccccc2c1-c1ccc[nH]1`: the Potency result in test [1] and in [2] was “inactive” each time.
Regarding `C[C@@H](CC[C@@H]1[C@@]2(C)CCCC(C)(C)C2CC[C@@]1(C)O)CC(=O)O` (some centres undefined), the Potency entry in test [1] and in [2] was “inactive” in each case.
On to `CC1(C)CC=C(c2cnc3ccccc3c2)c2cc(C(=O)Nc3ccc(C(=O)O)cc3)ccc21`, for which the Potency entry in test [1], in [2] and in test [10] was “inactive” throughout. For the same compound, the Potency in test [6] is 17.5 µM (active); in test [9] it was 15.6 µM (active); in test [3], 2.78 µM (active); in [4], 1.78 µM (active); in test [7], 3.16 µM (active); in test [5], 1.97 µM (active). Moreover, in [8], the call was inactive.
`Cc1ncc([N+](=O)[O-])n1C[C@H](O)CN1CCOCC1`: the Potency result in [1] and in test [2] was “inactive” in each case.
For the compound `C=C1[C@H]2CCC3[C@]4(C)CCC[C@@](C)(C(=O)O)C4CC[C@]3(C2)[C@H]1OC(C)=O` (some centres undefined), the Potency result in [1] and in test [2] was “inactive” in each case.
Take `O=C1C(Cl)=C(N2CCOCC2)C(=O)N1c1ccc(Cl)c(Cl)c1`: the Potency entry in test [1] and in test [2] was “inactive” in each case.
In the case of `CC1OC(OC2C(OC3C(O[C@H]4CC[C@@]5(C)C(CC[C@]6(C)C5C(=O)CC5=C7CC(C)(C)CC(O)[C@]7(C)CC[C@]56C)C4(C)C)OC(C(=O)O)C(O)C3O)OCC(O)C2O)C(O)C(O)C1O` (some centres undefined), the outcome in test [1] and in test [2] was “inactive [at 9.29 µM]” throughout.
As to `CC1(C)[C@H]2C[C@H](C/C=C\CCCC(=O)O)[C@@H](NC(=O)c3csc4ccc(O)cc34)[C@@H]1C2`, the Potency entry in test [1], in [2] and in [7] was “inactive” throughout. Also, the Potency is 24.8 µM (active) in test [3], 14.1 µM (active) in test [4] and 31.2 µM (active) in [5].
For `C=Cc1cc2oc(-c3ccc(O)c(F)c3)nc2cc1O`, the Potency entry in test [1] and in test [2] was “inactive” in each case.
For the compound `CC(=O)NC(C(=O)OC1CCC(C)(C)C2CC=C3C(=O)OCC3C12C)C(C)C` (centres undefined), the Potency entry in [1] and in test [2] was “inactive” in each case.
Consider `COC(=O)C1=CO[C@@H](O[C@@H]2O[C@H](CO[C@@H]3O[C@H](CO)[C@@H](O)[C@H](O)[C@H]3O)[C@@H](O)[C@H](O)[C@H]2O)[C@@H]2C(CO)=CC[C@H]12`, for which the Potency result in test [1], in test [2] and in test [4] was “inactive” throughout.
Turning to `CC(=O)OC12CC(C)C(OC(=O)c3ccccc3)C1/C=C(/C)C(OC(=O)c1ccccc1)CC(=O)C(C)(C)/C=C/C(C)C2=O` (centres undefined), the Potency result in test [1] and in test [2] was “inactive” in each case. The Potency in test [3] is 4.64 µM (active); in [4], 6.31 µM (active); in test [7], 7.08 µM (active); in test [5], 3.68 µM (active); in test [10], 35.5 µM (active). Further, in [8], the result was inactive.
Consider `CCC(C)/C=C(C)/C=C/C1=CC2=C(Cl)C(=O)C(C)(OC(C)=O)C(=O)C2=CN1C(CCC(=O)O)C(=O)O` (centres undefined), for which the Potency result in test [1] and in [2] was “inactive” each time.
Regarding `Cc1ccccc1NC(=O)Nc1ccc(CN2C(=O)N([C@@H](CC(C)C)C(=O)N[C@@H](CC(=O)O)c3ccccc3)C(=O)C2(C)C)cc1`, the Potency entry in test [1], in [2], in test [9], in test [11] and in test [10] was “inactive” each time. The Potency in [3] is 35 µM (active); in test [4], 31.6 µM (active); in test [7], 7.08 µM (active); in test [5] it was 27.8 µM (active); in test [12], 10 µM (active). For the same compound, in test [8], the result was inactive.
Take `O=C(/C=C/c1ccc(O)cc1)OC[C@@]1(O)C=C[C@@H]2C(C(=O)O)=CO[C@@H](O[C@@H]3O[C@H](CO)[C@@H](O)[C@H](O)[C@H]3O)[C@@H]21`: the Potency entry in test [1] and in test [2] was “inactive” in each case.
On to `Nc1nc2c(nc(Sc3ccc(Cl)cc3)n2[C@@H]2O[C@@H]3COP(=O)(O)O[C@H]3[C@H]2O)c(=O)[nH]1`, for which the Potency entry in test [1] and in [2] was “inactive” in each case.
Take `CC1CC(=O)C2=C(O1)OC1(C)CCC3C(C)(C)C4OC4C(=O)C3(C)C1C2` (centres undefined): the Potency entry in test [1] and in test [2] was “inactive” throughout.
On to `COC(=O)C1(C)CCCC2(C)c3ccc(C(C)C)cc3C(O)C(O)C12` (centres undefined), for which the Potency entry in test [1] and in [2] was “inactive” throughout.
